One experiment concerns the target T1, GABPA (Homo sapiens, UniProt Q06546 1-454).
T1 sequence: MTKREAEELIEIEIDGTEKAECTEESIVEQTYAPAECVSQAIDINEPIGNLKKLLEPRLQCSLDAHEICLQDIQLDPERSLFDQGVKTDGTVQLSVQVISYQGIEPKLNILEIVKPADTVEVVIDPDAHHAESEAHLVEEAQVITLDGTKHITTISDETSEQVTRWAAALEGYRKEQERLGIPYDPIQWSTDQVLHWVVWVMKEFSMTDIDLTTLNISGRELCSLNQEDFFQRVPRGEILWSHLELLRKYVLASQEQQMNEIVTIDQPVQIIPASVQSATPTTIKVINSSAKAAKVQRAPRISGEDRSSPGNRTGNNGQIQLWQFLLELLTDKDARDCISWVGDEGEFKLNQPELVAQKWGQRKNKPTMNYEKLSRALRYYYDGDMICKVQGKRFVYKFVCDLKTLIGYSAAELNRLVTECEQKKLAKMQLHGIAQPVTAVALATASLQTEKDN
The experiment in a line: DAPPL (digital affinity profiling via proximity ligation, sequencing); 10 mM Tris-HCl pH 7.5, 50 mM NaCl, 1 mM DTT, 4% glycerol, room temperature, 30 min; GST-TFs on glutathione beads, 16-mer random dsDNA library, 0.1% formaldehyde crosslink after washing; high values mean tight binding. As to conditions: protein: recombinant; tags: N-terminal GST; dsDNA, one strand shown. Put shortly: (§1)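 Sequencing on an Illumina NextSeq500 followed washing, crosslinking with 0.1% formaldehyde, proximity ligation (BsaI/T4 ligase, 1 h, 37 °C) and PCR amplification of pools that had been incubated for 30 min at room temperature with 200 nmole of a random double-stranded 16-mer DNA library in Tris/NaCl/DTT/glycerol buffer. Each pool held DNA-barcoded human transcription factors, expressed in yeast as GST fusions and captured on glutathione beads, plus a tag-only sample. Binding signal is a hexamer's read frequency for a factor divided by its frequency in the tag-only sample.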
Turning to CACTTG, the binding signal was 1.32 fold enrichment (6-mer frequency, TF over GST control).

For TACGTT, the binding signal is 1.4 fold enrichment (6-mer frequency, TF over GST control).

Consider CATTCG, for which the binding signal is 1.17 fold enrichment (6-mer frequency, TF over GST control).

For CCTTCG, the binding signal was 1.35 fold enrichment (6-mer frequency, TF over GST control).

As to TGACCT, the binding signal is 1.81 fold enrichment (6-mer frequency, TF over GST control).

Take TATAAC: the binding signal was 1.2 fold enrichment (6-mer frequency, TF over GST control).

With CTTTCA, the binding signal was 1.46 fold enrichment (6-mer frequency, TF over GST control).

As for AATATT, the binding signal was 1.29 fold enrichment (6-mer frequency, TF over GST control).

As to CTTGCA, the binding signal is 1.31 fold enrichment (6-mer frequency, TF over GST control).

In the case of TTGCGG, the binding signal was 1.21 fold enrichment (6-mer frequency, TF over GST control).

Consider TCTGTT, for which the binding signal was 1.24 fold enrichment (6-mer frequency, TF over GST control).

Turning to TCCTGG, the binding signal was 1.69 fold enrichment (6-mer frequency, TF over GST control).

CGAAAA: the binding signal was 1.17 fold enrichment (6-mer frequency, TF over GST control).

As to TAATCC, the binding signal is 1.25 fold enrichment (6-mer frequency, TF over GST control).

Consider TTTCTT, for which the binding signal is 1.42 fold enrichment (6-mer frequency, TF over GST control).

On to CTCAGC, for which the binding signal is 1.38 fold enrichment (6-mer frequency, TF over GST control).

For the sequence ACTTGT, the binding signal was 1.29 fold enrichment (6-mer frequency, TF over GST control).

With CTTCTA, the binding signal is 1.44 fold enrichment (6-mer frequency, TF over GST control).

With TTCGAT, the binding signal was 1.22 fold enrichment (6-mer frequency, TF over GST control).

TCTCCG: the binding signal is 1.57 fold enrichment (6-mer frequency, TF over GST control).

The target in the next experiment is T2, ERG (Homo sapiens, UniProt P11308 1-479).
T2 sequence: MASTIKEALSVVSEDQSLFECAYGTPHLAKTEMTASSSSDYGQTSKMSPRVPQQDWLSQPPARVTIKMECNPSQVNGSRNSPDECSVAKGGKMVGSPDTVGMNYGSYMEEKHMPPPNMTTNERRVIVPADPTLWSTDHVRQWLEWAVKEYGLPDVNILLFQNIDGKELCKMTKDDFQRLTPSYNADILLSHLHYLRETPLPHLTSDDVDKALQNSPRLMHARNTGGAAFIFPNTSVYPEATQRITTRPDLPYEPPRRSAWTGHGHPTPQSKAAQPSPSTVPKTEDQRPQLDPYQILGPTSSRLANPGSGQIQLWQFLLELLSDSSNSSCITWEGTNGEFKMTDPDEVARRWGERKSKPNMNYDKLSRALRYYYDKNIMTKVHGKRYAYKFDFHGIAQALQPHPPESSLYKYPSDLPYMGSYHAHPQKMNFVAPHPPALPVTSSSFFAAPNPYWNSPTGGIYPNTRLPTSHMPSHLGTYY
Described as above. As to conditions: protein: recombinant; tags: N-terminal GST; dsDNA, one strand shown. Put shortly: as §1
On to TGGCAA, for which the binding signal is 1.15 fold enrichment (6-mer frequency, TF over GST control).

On to AATAAC, for which the binding signal was 1.27 fold enrichment (6-mer frequency, TF over GST control).

Consider ATTTGT, for which the binding signal was 1.28 fold enrichment (6-mer frequency, TF over GST control).

Turning to CTGGCA, the binding signal was 1.2 fold enrichment (6-mer frequency, TF over GST control).

Regarding GCTTAT, the binding signal is 1.18 fold enrichment (6-mer frequency, TF over GST control).

Consider TGTCTA, for which the binding signal was 1.17 fold enrichment (6-mer frequency, TF over GST control).

Regarding GCCGAT, the binding signal is 1.03 fold enrichment (6-mer frequency, TF over GST control).

With ATTGGG, the binding signal was 1.13 fold enrichment (6-mer frequency, TF over GST control).

With TTGATC, the binding signal is 1.19 fold enrichment (6-mer frequency, TF over GST control).

Take AATCGC: the binding signal is 1.07 fold enrichment (6-mer frequency, TF over GST control).

With CCTCTC, the binding signal is 1.37 fold enrichment (6-mer frequency, TF over GST control).

Regarding CCTCTT, the binding signal was 1.68 fold enrichment (6-mer frequency, TF over GST control).

Take TTTGGA: the binding signal is 1.11 fold enrichment (6-mer frequency, TF over GST control).

On to TCTACA, for which the binding signal is 1.23 fold enrichment (6-mer frequency, TF over GST control).

Turning to TCTCGC, the binding signal was 1.72 fold enrichment (6-mer frequency, TF over GST control).

For CTGATG, the binding signal was 1.43 fold enrichment (6-mer frequency, TF over GST control).

Turning to CTGATC, the binding signal was 1.42 fold enrichment (6-mer frequency, TF over GST control).

As for CTCATC, the binding signal was 1.34 fold enrichment (6-mer frequency, TF over GST control).

On to ATATTT, for which the binding signal was 1.53 fold enrichment (6-mer frequency, TF over GST control).

In the case of TACAAT, the binding signal is 1.29 fold enrichment (6-mer frequency, TF over GST control).

Turning to CACTTG, the binding signal is 1.37 fold enrichment (6-mer frequency, TF over GST control).

As to TACGTT, the binding signal was 1.31 fold enrichment (6-mer frequency, TF over GST control).

As for CATTCG, the binding signal is 1.21 fold enrichment (6-mer frequency, TF over GST control).

Take CCTTCG: the binding signal is 1.3 fold enrichment (6-mer frequency, TF over GST control).

For the sequence TGACCT, the binding signal was 1.73 fold enrichment (6-mer frequency, TF over GST control).

Consider TATAAC, for which the binding signal is 1.28 fold enrichment (6-mer frequency, TF over GST control).

Consider CTTTCA, for which the binding signal is 1.23 fold enrichment (6-mer frequency, TF over GST control).

Consider AATATT, for which the binding signal was 1.18 fold enrichment (6-mer frequency, TF over GST control).

For the sequence CTTGCA, the binding signal was 1.27 fold enrichment (6-mer frequency, TF over GST control).

For TTGCGG, the binding signal was 1.28 fold enrichment (6-mer frequency, TF over GST control).

Take TCTGTT: the binding signal is 1.42 fold enrichment (6-mer frequency, TF over GST control).

Take TCCTGG: the binding signal was 1.85 fold enrichment (6-mer frequency, TF over GST control).

As to CGAAAA, the binding signal was 1.06 fold enrichment (6-mer frequency, TF over GST control).

As for TAATCC, the binding signal is 1.34 fold enrichment (6-mer frequency, TF over GST control).

As for TTTCTT, the binding signal was 1.37 fold enrichment (6-mer frequency, TF over GST control).

Consider CTCAGC, for which the binding signal is 1.24 fold enrichment (6-mer frequency, TF over GST control).

For ACTTGT, the binding signal was 1.15 fold enrichment (6-mer frequency, TF over GST control).

In the case of CTTCTA, the binding signal is 1.32 fold enrichment (6-mer frequency, TF over GST control).

With TTCGAT, the binding signal is 1.43 fold enrichment (6-mer frequency, TF over GST control).

For the sequence TCTCCG, the binding signal is 1.42 fold enrichment (6-mer frequency, TF over GST control).

(Values after PMC7862700, “An all-to-all approach to the identification of sequence-specific readers for epigenetic DNA modifications on cytosine”.)
